Bioassay records: PubChem, National Center for Advancing Translational Sciences (NCATS)
TDP1 cell CPT: qHTS for Inhibitors of human tyrosyl-DNA phosphodiesterase 1 (TDP1): qHTS in cells in presence of CPT | chicken DT40 Tdp1-/-;hTDP1 cells + 20 nM CPT, ATP luminescence, 48 h | Potency, µM (highest dose often 46.2 µM), actives largely listed as inhibitors | 420,000 compounds, 12% hits | AID 686979, 2013; note: nearly all actives have a fitted effect of over 55% in size
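Chicken DT40 Tdp1-/- cells complemented with human TDP1, 400 cells/well, exposed to compounds plus 20 nM camptothecin for at least 48 h at 37 C; viability read as ATP content by CellTiter-Glo luminescence.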
HT1080NT lethal: qHTS for induction of synthetic lethality in tumor cells producing 2HG: qHTS for the HT-1080-NT fibrosarcoma cell line; Potency, µM (highest dose often 46.1 µM), most hits filed as cytotoxic; 360,000 compounds, 1.6% hits; HT-1080-NT fibrosarcoma viability, CellTiter-Glo ATP luminescence, 48 h;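 note: NT is the 2HG producing partner of a matched IDH1 knockdown line; nearly all actives have a fitted effect of over 55% in size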
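Fibrosarcoma NT cells, 750 per well in 5% FBS RPMI, were exposed to compound for 48 hours. Viability: CellTiter-Glo luminescence.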
DT40 TDP1 no CPT: qHTS for Inhibitors of human tyrosyl-DNA phosphodiesterase 1 (TDP1): qHTS in cells in absence of CPT. Potency, µM (titrated, usually from 46.2 µM), hits mostly inhibitors. 420,000 compounds, 15% hits. DT40 Tdp1-/- hTDP1 cells, no CPT, ATP luminescence, 48 h; note: nearly all actives have a fitted effect of over 55% in size
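Chicken DT40 Tdp1-/- cells stably complemented with human TDP1 were seeded at 400 cells/well with DMSO in place of 20 nM camptothecin. After compound pinning, cells grew at least 48 hr at 37 °C; viability read by CellTiter-Glo luminescence.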
HT1080 IDH1KD tx: qHTS for induction of synthetic lethality in tumor cells producing 2HG: qHTS for the HT-1080-IDH1KD cell line. HT-1080 IDH1 knockdown viability, ATP luminescence, 48 h. 360,000 compounds, 2% hits. AID 686971, 2013. Potency, µM (top dose mostly 46.1 µM), hits mostly cytotoxic
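IDH1KD HT-1080 cells, 750/well, RPMI + 5% FBS; compound pinned after 2 h settling; 48 h, 37 °C; CellTiter-Glo luminescence; % activity normalised to DMSO and no-cell wells; curves fitted, classed by r2 and efficacy.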
IL1B secr inh: qHTS for Inhibitors of Inflammasome Signaling: IL-1-beta AlphaLISA Primary Screen | THP-1 LPS/ATP IL-1B secretion, AlphaLISA, 16 h; stronger effect = lower value | activity change, % at 57.5 µM | 360,000 compounds, 4.7% hits | AID 743279, 2014; in the data active = activity change below about -50%; inconclusive = mostly about -30% to -49%
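THP-1 cells pretreated 1 hr with compounds (up to 57.5 uM final), then stimulated with LPS (250 ng/mL final) plus ATP (1.25 mM final); secreted IL-1B measured by AlphaLISA after 16 hr, decreased signal indicating inhibition.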
Hits are given with their value; – = inactive; ? = inconclusive; · = not tested or not shown; ! = a repeat was not active; [ ] = dose if it differs, or a comment. This is a sample that favours compounds with a hit; in the whole collection about 19% have one here. Unless noted, calls come from the whole dose curve; as a rule, active = well fitted curve in the direction sought with a large enough effect; inconclusive = small, poorly fitted or top-dose-only effect, or another doubt; inactive = no such curve, though single readings can be large; an effect the other way counts as inactive or inconclusive.

SMILES	TDP1 cell CPT	HT1080NT lethal	DT40 TDP1 no CPT	HT1080 IDH1KD tx	IL1B secr inh
NNC(=O)c1ccc(Cn2cc(Br)cn2)o1	–	–	–	–	–
Cc1nc2cc(F)ccc2n1C1CCN(S(=O)(=O)c2ccccc2)CC1	?	–	?	–	–
CCc1ccc(C(=O)c2cn(Cc3ccccc3)c3cc(OC)c(OC)cc3c2=O)cc1	16.4µM	·	16.4µM	·	·
COc1ccc(OC)c(NC(=O)c2[nH]c(C)c(C(C)=O)c2C)c1	–	–	?	–	–
CCOC(=O)C(NC(=O)NCc1cccc(C(F)(F)F)c1)(OCC)C(F)(F)F (stereo unspecified)	–	–	–	–	–
COC(=O)c1cccc(NC(=O)c2cc3sccc3n2C)c1	?	–	20.6µM	–	–
c1ccc([C@H]2CNCCN2CCc2cccc3ccccc23)cc1	?	?	21µM	–	–
O=C(c1ccc(-c2ccc([N+](=O)[O-])cc2)o1)N1CCCCCCC1	12µM	?	10µM	–	-54
CCCOCCOC(=O)c1[nH]c2c(c1C)C(=O)CC(c1cc(OC)ccc1OC)C2 (stereo unspecified)	5.17µM	5.8µM	5.8µM	4.11µM	-72.0
COCCn1c(=O)[nH]c2cc(C(=O)N3CCN(c4ccc(Cl)cc4)CC3)ccc2c1=O	5.8µM	–	6.5µM	–	–
Cc1ccc(S(=O)(=O)N2CCN(C(=O)C(C)Cn3nc(C)c(C)c3C)CC2)cc1 (stereo unspecified)	–	–	–	–	–
Oc1ccccc1N1CCN(c2nc(-c3cccs3)nc3ccccc23)CC1	–	–	?	–	–
CCOC(=O)CC(NS(=O)(=O)Cc1ccccc1)c1ccc(C)cc1 (stereo unspecified)	–	–	–	–	–
O=C(Nc1ccc2nn(-c3ccc(F)cc3)nc2c1)c1cccnc1	?	–	?	–	–
COc1cccc(CNc2ccc3[nH]c(=O)[nH]c3c2)c1OCc1ccc(F)cc1	–	–	?	–	–
COc1ccc(C)cc1N(C)C(=O)Cc1c(C(=O)O)n(C)c2ccccc12	–	–	5.2µM	–	–
COc1cccc(CN2CC(C(=O)N(C)CC3CCOCC3)CCC2=O)c1 (stereo unspecified)	–	–	–	–	–
COc1ccccc1/C=N/NC(=O)c1cc2c(OC)c(OC)ccc2[nH]1	4.1µM	7.3µM	3.3µM	4.1µM	–
COCCCNCC(O)COc1ccccc1F (stereo unspecified)	–	–	–	–	–
O=C(CC1C(=O)NCCN1C(=O)c1ccccc1)Nc1cc(Cl)ccc1Cl (stereo unspecified)	–	–	–	–	–
Cc1ccc(-n2nc(C(=O)N3CCOCC3)cc2-c2ccc(Cl)cc2)cc1	?	–	?	–	–
COc1ccccc1NC(=S)N(Cc1cccs1)C1CCCC1	?	–	6.5µM	–	-63
Brc1ccc(-c2csc(N/N=C/c3ccco3)n2)cc1	?	–	10µM	–	–
Cc1ccc(N(C(=O)c2ccco2)C(C(=O)NC2CCCC2)c2cccnc2)cc1C (stereo unspecified)	–	–	–	–	–
COc1ccc(N2CCN(C(=O)c3nn(C)c4c3CSc3ccccc3-4)CC2)cc1	–	·	?	·	·
SMILES	TDP1 cell CPT	HT1080NT lethal	DT40 TDP1 no CPT	HT1080 IDH1KD tx	IL1B secr inh
O=S(=O)(CCN1C=CC(C(F)(F)F)=NCC1)c1ccc(Cl)cc1Cl	–	–	–	–	-68
O=C(NCc1ccc(Cl)cc1)C1CCN(S(=O)(=O)c2ccc(F)cc2)CC1	3.66µM	–	18.4µM!	–	-63.8
COc1ccc(S(=O)(=O)N(CCc2ccccc2)CC(=O)Nc2ccc(C)c(C)c2)cc1OC	15µM	·	16µM	·	·
O=C(Nc1cccc(Cl)c1)Nc1ccccc1C(=O)NCc1ccco1	18.4µM	–	18.4µM	?	-52.9
Cc1cccc(-c2nc(SCC(=O)Nc3ccc4c(c3)OCCO4)c(-c3ccccc3)[nH]2)c1	?	·	21µM	·	·
Cc1cc(Nc2cccc(C(F)(F)F)c2)nc2ccc(NC(=O)c3cccc(Cl)c3)cc12	13µM	·	6.5µM	·	·
O=C(/C=C/c1ccc(Cl)cc1Cl)Nc1ccncc1	?	–	15µM	–	–
CC(C)[C@@H]1[C@H]2CC[C@H](C2)[C@H]1N	–	·	–	·	·
CCOC(=O)c1c(C)[nH]c(C)c1C(=O)COC(=O)/C=C/c1cccc(F)c1	–	–	–	–	–
CCc1nc2ccc(C(=O)NCc3ccc4c(c3)OCO4)cn2c1N(CC)Cc1cccc(Br)c1	?	?	?	–	?
CCCOc1ncnc2c1[nH]c1ccc(OC)cc12	6.51µM	–	8.2µM	–	–
Cc1ccc(C)c(C(=O)CN2C3=NCCCN3c3ccccc32)c1	16µM	?	?	?	-66
O=C(C=Cc1ccccc1)c1ccc([N+](=O)[O-])cc1	?	?	18.4µM	?	–
COc1ccc(N2C(=S)NC3N2C(=S)NC3(C)c2ccccc2)cc1 (stereo unspecified)	–	16µM	?	12µM	–
Cc1ccc(C(=O)N(Cc2cc3cc4c(cc3nc2N2CCOCC2)CCC4)CC2CCCO2)s1 (stereo unspecified)	–[9.04 µM]	·	–	·	·
O=C(Nc1ccc(C(=O)N2CCOCC2)cc1)c1ccccc1Cl	–	–	–	–	?
S=C1NCc2cncnc2N1	–	–	–	–	–
CCN(CC)CCCn1c2c(c(SCC(=O)Nc3ccc(OC(F)(F)F)cc3)nc1=O)CCC2	?	–	?	–	-68.8
CCc1nc(SCC(=O)Nc2ccc(F)cc2F)c2c(=O)n(C)c(=O)n(C)c2n1	?	–	?	–	–
Cc1ccc(-n2c(Cc3ccccc3)n[nH]c2=S)c(C)c1	–	–	–	–	-67
O=C(COC(=O)CCCNC(=O)c1ccc(Cl)cc1)NC1CC1	–	–	–	–	–
COc1cccc(CNC(=O)[C@@H]2CCCN2C(=O)OC(C)(C)C)c1	–	–	–	–	–
COc1ccc(N2CCN(C(=O)CSc3nnc(COc4cccc5cccnc45)o3)CC2)cc1	?	–	?	–	–
CC(C)c1ccc(OCc2cc(=O)n3c(-c4ccccc4)csc3n2)cc1	?	·	26µM	·	·
CC1=C(C(=O)Nc2ccc(Cl)cc2)C(c2ccccc2F)n2nc(SCc3cccc(Cl)c3)nc2N1 (stereo unspecified)	?	·	23µM	·	·
